This passage reports inhibition results from ChEMBL document CHEMBL1961873, “Compounds: GSK PKIS; Assays: Nanosyn kinase panel” (2012).

Experiment [1] addresses Mitogen-activated protein kinase 3 (Homo sapiens) (UniProt P27361). The following applies: at 1 µM.
The target of experiment [2] is SRSF protein kinase 3 (Homo sapiens) (UniProt Q9UPE1). Particulars: at 0.1 µM.
Experiment [3] shares this target. The following applies: at 1 µM.
Experiment [4] deals with Mitogen-activated protein kinase 14 (Homo sapiens) (UniProt Q16539). The following applies: at 0.1 µM.
Chain of Mitogen-activated protein kinase 14 (Homo sapiens) (Q16539 whole entry): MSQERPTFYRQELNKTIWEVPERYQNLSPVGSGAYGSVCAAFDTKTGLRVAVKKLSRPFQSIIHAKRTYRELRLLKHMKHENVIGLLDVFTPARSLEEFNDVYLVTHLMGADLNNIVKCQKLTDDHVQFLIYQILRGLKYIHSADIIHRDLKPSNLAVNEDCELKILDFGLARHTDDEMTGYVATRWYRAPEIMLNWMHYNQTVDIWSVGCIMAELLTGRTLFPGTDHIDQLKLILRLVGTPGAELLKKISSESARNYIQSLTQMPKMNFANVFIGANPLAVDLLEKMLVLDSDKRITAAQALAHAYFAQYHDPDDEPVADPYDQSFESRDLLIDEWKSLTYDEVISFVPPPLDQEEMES
For experiment [5] the target is unchanged. The following applies: at 1 µM.
Experiment [6] deals with Mitogen-activated protein kinase 11 (Homo sapiens) (UniProt Q15759). Particulars: at 0.1 µM.
Chain of Mitogen-activated protein kinase 11 (Homo sapiens) (Q15759 whole entry): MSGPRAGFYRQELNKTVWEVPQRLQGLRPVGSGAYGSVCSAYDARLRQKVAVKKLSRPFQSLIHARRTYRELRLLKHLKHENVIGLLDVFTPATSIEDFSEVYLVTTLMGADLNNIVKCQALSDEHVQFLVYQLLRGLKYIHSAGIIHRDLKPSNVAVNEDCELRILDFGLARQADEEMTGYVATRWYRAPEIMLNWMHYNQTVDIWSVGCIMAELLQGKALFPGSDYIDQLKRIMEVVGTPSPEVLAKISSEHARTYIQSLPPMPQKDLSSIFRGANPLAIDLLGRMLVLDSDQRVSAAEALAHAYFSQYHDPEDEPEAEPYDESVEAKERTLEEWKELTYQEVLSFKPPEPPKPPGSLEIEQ
For experiment [7] the target is unchanged. The following applies: at 1 µM.
Experiment [8] deals with T1, Mitogen-activated protein kinase 13 (Homo sapiens) (UniProt O15264).
T1 sequence (whole entry): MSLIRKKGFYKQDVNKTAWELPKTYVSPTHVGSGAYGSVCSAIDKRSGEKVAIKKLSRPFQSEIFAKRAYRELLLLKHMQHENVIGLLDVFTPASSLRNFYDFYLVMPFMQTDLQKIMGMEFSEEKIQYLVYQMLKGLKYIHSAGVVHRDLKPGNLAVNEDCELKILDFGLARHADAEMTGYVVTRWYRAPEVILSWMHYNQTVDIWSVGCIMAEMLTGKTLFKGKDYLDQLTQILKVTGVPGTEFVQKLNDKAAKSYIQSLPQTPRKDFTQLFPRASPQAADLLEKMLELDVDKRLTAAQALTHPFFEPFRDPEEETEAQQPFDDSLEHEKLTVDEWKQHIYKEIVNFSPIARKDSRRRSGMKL
Particulars: at 0.1 µM.

Experiment [9] has as its target T1, Mitogen-activated protein kinase 13 (Homo sapiens). The following applies: at 1 µM.
The target in experiment [10] is T2, Mitogen-activated protein kinase 12 (Homo sapiens) (UniProt P53778).
T2 sequence (whole entry): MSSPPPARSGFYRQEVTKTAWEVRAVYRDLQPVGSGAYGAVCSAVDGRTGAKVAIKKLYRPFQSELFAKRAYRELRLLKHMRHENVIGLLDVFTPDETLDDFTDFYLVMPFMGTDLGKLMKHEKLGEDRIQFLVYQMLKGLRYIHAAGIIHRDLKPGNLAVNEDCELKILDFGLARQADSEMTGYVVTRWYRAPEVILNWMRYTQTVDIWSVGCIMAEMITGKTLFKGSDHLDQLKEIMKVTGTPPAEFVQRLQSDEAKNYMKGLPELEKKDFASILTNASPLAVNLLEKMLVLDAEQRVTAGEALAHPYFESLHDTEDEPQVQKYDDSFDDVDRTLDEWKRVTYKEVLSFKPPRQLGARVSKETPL
The following applies: at 0.1 µM.

For experiment [11], the target named is T2, Mitogen-activated protein kinase 12 (Homo sapiens). Particulars: at 1 µM.
The target of experiment [12] is SRSF protein kinase 1 (Homo sapiens) (UniProt Q96SB4). The following applies: at 0.1 µM.
Chain of SRSF protein kinase 1 (Homo sapiens) (Q96SB4 whole entry): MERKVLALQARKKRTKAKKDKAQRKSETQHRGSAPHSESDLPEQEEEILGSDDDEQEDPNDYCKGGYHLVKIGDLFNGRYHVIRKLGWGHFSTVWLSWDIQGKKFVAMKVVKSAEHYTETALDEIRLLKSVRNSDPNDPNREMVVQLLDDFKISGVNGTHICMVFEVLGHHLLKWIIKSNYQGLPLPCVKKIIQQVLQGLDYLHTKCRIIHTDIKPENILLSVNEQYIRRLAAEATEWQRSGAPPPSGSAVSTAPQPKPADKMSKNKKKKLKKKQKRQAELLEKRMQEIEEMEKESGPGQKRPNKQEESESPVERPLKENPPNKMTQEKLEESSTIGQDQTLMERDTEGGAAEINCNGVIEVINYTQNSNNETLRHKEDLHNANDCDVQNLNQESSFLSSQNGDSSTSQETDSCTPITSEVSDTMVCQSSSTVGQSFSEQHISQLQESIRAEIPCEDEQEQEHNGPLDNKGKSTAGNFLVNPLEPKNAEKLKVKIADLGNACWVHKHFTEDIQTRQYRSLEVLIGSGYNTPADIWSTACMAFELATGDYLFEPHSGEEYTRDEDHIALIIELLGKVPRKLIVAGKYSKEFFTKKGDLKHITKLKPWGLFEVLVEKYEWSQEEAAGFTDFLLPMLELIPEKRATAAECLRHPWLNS
For experiment [13] the target is unchanged. The following applies: at 1 µM.
The target in experiment [14] is Phosphatidylinositol 4,5-bisphosphate 3-kinase catalytic subunit alpha isoform (Homo sapiens) (UniProt P42336). Particulars: at 0.1 µM.
Chain of Phosphatidylinositol 4,5-bisphosphate 3-kinase catalytic subunit alpha isoform (Homo sapiens) (P42336 whole entry, canonical isoform): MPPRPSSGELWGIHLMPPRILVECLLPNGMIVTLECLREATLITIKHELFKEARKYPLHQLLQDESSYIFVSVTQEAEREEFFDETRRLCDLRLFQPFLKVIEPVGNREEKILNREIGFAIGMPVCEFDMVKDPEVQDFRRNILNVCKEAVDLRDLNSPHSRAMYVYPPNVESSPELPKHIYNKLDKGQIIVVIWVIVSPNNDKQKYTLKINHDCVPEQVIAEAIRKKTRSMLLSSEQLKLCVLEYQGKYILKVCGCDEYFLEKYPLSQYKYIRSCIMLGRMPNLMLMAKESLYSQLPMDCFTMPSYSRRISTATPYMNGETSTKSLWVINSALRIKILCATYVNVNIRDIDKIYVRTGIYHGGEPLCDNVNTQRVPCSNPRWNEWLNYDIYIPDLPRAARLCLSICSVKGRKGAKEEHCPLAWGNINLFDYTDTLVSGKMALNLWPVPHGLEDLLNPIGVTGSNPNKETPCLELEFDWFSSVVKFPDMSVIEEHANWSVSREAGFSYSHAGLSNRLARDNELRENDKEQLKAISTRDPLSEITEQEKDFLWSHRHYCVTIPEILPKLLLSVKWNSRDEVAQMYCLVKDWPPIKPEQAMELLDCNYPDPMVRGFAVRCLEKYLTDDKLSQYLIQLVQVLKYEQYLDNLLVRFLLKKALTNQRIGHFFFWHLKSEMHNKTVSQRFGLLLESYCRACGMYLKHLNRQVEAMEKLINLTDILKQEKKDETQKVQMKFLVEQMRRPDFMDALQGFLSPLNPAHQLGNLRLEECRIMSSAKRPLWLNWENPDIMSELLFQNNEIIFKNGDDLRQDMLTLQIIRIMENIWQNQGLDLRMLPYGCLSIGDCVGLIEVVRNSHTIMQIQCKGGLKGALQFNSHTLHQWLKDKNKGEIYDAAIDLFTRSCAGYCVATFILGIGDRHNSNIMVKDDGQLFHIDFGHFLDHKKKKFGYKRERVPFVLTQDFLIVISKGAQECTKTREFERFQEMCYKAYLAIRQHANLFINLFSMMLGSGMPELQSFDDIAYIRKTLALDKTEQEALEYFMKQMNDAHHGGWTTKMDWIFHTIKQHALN
The target is the same in experiment [15]. The following applies: at 1 µM.
The target in experiment [16] is T3, Phosphatidylinositol 4,5-bisphosphate 3-kinase catalytic subunit delta isoform (Homo sapiens) (UniProt O00329).
T3 sequence (whole entry): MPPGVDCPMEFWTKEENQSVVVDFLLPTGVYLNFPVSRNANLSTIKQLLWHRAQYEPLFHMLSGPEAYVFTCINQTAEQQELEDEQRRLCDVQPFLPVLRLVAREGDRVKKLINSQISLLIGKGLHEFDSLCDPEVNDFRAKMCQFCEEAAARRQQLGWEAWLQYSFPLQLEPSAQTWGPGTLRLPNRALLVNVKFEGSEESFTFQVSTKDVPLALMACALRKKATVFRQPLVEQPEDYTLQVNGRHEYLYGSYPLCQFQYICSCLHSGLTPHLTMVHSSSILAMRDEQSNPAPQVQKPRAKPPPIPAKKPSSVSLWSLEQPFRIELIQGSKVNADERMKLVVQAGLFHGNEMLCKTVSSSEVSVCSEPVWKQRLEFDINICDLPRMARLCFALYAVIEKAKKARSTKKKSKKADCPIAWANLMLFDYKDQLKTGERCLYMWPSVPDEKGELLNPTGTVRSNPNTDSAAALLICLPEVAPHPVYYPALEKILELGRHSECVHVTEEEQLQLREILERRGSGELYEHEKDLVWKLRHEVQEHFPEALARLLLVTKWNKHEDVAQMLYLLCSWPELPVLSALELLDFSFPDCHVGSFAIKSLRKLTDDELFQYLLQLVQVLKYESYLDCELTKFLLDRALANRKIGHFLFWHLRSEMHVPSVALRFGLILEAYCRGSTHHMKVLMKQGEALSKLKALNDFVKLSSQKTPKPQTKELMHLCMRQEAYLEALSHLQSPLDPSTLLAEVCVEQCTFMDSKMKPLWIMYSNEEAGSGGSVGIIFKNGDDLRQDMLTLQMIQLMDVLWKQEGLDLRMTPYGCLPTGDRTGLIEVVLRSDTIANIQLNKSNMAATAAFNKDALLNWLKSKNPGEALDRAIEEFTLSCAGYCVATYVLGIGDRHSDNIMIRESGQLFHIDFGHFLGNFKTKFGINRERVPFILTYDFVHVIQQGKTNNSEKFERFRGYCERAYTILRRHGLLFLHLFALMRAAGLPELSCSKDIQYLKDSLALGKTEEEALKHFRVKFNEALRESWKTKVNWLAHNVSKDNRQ
Particulars: at 0.1 µM.

For experiment [17], the target named is T3, Phosphatidylinositol 4,5-bisphosphate 3-kinase catalytic subunit delta isoform (Homo sapiens). The following applies: at 1 µM.
Experiment [18] addresses Phosphatidylinositol 4-kinase beta (Homo sapiens) (UniProt Q9UBF8). Particulars: at 0.1 µM.
Experiment [19] has the same target. The following applies: at 1 µM.
Experiment [20] addresses Sphingosine kinase 1 (Homo sapiens) (UniProt Q9NYA1). The following applies: at 0.1 µM.

Chain of SRSF protein kinase 3 (Homo sapiens) (Q9UPE1 whole entry): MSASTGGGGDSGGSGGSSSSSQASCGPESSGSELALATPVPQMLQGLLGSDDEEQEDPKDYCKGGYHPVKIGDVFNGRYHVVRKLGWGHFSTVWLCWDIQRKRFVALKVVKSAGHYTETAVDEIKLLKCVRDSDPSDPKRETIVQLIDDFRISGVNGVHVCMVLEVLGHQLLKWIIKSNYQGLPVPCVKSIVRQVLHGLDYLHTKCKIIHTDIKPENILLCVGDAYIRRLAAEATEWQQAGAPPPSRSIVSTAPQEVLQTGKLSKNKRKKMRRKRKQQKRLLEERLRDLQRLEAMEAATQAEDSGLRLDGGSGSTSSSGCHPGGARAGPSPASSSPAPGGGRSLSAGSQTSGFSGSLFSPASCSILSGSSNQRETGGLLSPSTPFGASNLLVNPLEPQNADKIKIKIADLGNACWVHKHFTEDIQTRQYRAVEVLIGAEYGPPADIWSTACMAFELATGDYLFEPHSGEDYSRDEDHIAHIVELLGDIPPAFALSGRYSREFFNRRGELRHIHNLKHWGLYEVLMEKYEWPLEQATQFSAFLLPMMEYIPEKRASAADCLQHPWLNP
Chain of Mitogen-activated protein kinase 3 (Homo sapiens) (P27361 whole entry): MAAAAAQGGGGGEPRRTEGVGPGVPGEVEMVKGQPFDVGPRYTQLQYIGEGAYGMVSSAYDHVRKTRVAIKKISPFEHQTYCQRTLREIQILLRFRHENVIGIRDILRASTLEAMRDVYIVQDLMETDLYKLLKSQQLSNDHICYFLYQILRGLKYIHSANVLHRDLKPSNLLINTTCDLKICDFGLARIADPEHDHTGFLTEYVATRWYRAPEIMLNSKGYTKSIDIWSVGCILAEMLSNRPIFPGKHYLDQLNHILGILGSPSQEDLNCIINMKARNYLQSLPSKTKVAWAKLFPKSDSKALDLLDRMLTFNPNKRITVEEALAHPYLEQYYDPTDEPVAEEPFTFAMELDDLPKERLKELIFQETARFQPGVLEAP
Chain of Phosphatidylinositol 4-kinase beta (Homo sapiens) (Q9UBF8 2-816 limits assumed): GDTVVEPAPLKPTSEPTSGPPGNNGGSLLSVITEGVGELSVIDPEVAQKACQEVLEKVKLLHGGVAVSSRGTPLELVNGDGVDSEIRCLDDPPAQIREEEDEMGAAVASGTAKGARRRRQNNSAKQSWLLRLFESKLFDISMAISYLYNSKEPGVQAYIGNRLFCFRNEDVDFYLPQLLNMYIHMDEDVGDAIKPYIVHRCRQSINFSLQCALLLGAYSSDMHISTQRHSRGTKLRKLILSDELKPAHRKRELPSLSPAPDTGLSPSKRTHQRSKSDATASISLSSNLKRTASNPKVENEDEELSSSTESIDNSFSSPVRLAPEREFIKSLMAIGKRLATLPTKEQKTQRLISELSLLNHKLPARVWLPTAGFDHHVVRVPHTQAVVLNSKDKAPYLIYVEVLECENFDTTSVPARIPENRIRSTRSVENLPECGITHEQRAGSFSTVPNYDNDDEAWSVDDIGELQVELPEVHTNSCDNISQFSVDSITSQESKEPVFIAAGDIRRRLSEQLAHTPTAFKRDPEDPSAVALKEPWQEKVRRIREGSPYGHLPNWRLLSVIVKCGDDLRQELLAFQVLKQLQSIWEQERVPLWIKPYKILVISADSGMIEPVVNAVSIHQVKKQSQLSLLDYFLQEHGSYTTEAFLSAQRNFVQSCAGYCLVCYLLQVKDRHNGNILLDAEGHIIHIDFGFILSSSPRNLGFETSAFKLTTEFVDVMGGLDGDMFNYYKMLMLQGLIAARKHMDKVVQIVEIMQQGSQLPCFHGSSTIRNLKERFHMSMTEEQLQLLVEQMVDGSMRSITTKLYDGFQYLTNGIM
Chain of Sphingosine kinase 1 (Homo sapiens) (Q9NYA1 whole entry): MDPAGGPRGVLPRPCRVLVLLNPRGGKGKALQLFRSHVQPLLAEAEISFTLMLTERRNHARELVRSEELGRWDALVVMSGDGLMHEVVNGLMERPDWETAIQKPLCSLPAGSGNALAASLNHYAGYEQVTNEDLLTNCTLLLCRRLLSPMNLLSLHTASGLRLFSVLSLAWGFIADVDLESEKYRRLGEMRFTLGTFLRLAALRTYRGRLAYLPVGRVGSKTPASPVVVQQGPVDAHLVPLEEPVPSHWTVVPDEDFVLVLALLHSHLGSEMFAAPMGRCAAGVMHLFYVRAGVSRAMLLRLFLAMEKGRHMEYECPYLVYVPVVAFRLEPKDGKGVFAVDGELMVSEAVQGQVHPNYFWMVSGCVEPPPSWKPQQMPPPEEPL

In the case of `c1ccc(Oc2ccc(Nc3ncc(-c4ccccc4)o3)cc2)cc1`, the inhibition in experiment [1] is 1.29%; in experiment [2] it was 0.57%; in experiment [3], 0.33%; in [4] it was 5.45%; in experiment [5], 8.09%; in experiment [6] it was -0.05%. The inhibition in experiment [7] is 4.25%; in experiment [8], 1.2%; in experiment [9] it was 0.96%; in experiment [10], -0.32%; in experiment [11] it was 1.07%; in experiment [12], -0.83%. Also, the inhibition in [13] is 0.96%; in experiment [14] it was 4.13%; in experiment [15] it was 5.69%; in experiment [16], 6.64%; in experiment [17], 7.88%; in experiment [18] it was 2.11%. Besides, the inhibition in experiment [19] was 4.73%; in experiment [20], 0.41%.
Turning to `Fc1ccc(-c2c(-c3ccncc3)nc3n2CCS3)cc1`, the inhibition is 2.25% in experiment [1]; -1.16% in experiment [2]; 1.49% in experiment [3]; 1.13% in experiment [4]; 10.9% in experiment [5]; 1.9% in experiment [6]. For the same compound, the inhibition in [7] was 0.65%; in [8], 3.54%; in [9], 2.65%; in experiment [10], 3.9%; in [11] it was 2.27%; in experiment [12], -0.47%. Besides, the inhibition in [13] is -2.14%; in experiment [14] it was 2.88%; in experiment [15] it was 4.64%; in experiment [16] it was 2.37%; in experiment [17], 3.22%; in experiment [18], -2.06%. In addition, the inhibition in experiment [19] was found to be 1.12%; in experiment [20], 3.13%.
`FC(F)(F)c1cccc(Nc2nccc(-c3cnn4nc(-c5ccccc5)ccc34)n2)c1`: the inhibition is 3% in [1]; -2.14% in experiment [2]; 1.08% in experiment [3]; 3.54% in [4]; 1.79% in experiment [5]; 3.08% in [6]. In addition, the inhibition in experiment [7] was 3.39%; in experiment [8] it was 1.85%; in [9], 0.28%; in [10], 1.53%; in experiment [11], 1.51%; in experiment [12], -2.07%. The inhibition in [13] is -0.92%; in [14] it was 2.52%; in experiment [15], 8.98%; in experiment [16] it was -0.34%; in experiment [17] it was 8.75%; in experiment [18] it was -0.22%. Moreover, the figures for the inhibition in experiment [19] and in experiment [20] were -1.63% and 1.87%, respectively.
As for `CN(C)c1ccc2c(c1)/C(=C/Nc1ccc(S(N)(=O)=O)cc1)C(=O)N2`, the inhibition in experiment [1] is 2.21%; in experiment [2], -1.98%; in [3] it was -1.04%; in experiment [4], 1.18%; in experiment [5], 2.39%; in experiment [6] it was 1.4%. The inhibition is 0.72% in [7]; 6.36% in experiment [8]; 1.98% in experiment [9]; 2.6% in [10]; 1.82% in [11]; -1.68% in experiment [12]. The inhibition was -2.04% in [13]; 0.45% in [14]; 4.82% in experiment [15]; 0.7% in [16]; 4.54% in experiment [17]; -6.01% in [18]. The inhibition was 3.23% in [19] and 3.41% in [20].
Take `O=C(Nc1n[nH]c2nc(-c3ccco3)ccc12)C1CC1`: the inhibition in experiment [1] worked out at 1.35%; in experiment [2], 0.39%; in experiment [3], 4.26%; in [4] it was 1.96%; in [5], 5.5%; in [6], 1.81%. Moreover, the inhibition in [7] was 1.59%; in [8] it was 1.26%; in experiment [9], 1.37%; in experiment [10], 5.77%; in experiment [11] it was 0.97%; in experiment [12] it was -1.07%. For the same compound, the inhibition in experiment [13] was -1.33%; in experiment [14], -1.36%; in [15] it was 0.99%; in experiment [16], -0.99%; in [17] it was 1.03%; in experiment [18], 3.38%. Also, the inhibition was 1.68% in [19] and -0.31% in [20].
As to `COC(=O)Nc1nc2ccc(Sc3ccc(NC(=O)Nc4cc(C(F)(F)F)ccc4F)cc3)cc2[nH]1`, the inhibition was 1.55% in [1]; 0.07% in experiment [2]; 8.97% in experiment [3]; 5.88% in experiment [4]; 39.3% in experiment [5]; 3.62% in experiment [6]. For the same compound, the inhibition in [7] was 34.3%; in experiment [8], 1.98%; in [9] it was 2.44%; in [10], 0.78%; in experiment [11] it was 2.22%; in [12], -1.15%. Also, the inhibition in experiment [13] was -0.09%; in [14], -1.35%; in [15], 8.27%; in experiment [16], 0.7%; in experiment [17] it was 10.2%; in [18] it was 1.21%. In addition, the figures for the inhibition in experiment [19] and in [20] were -4.04% and 0.39%, respectively.
As for `NC(=O)c1cc(-c2ccc(F)cc2)cc(-c2ccncc2)c1N`, the inhibition in experiment [1] is 3.05%; in experiment [2] it was -2.8%; in experiment [3], -1.27%; in [4], 6.13%; in [5] it was 8.6%; in [6], 2.26%. Besides, the inhibition in experiment [7] is 5.45%; in [8], 2.57%; in [9], 3.93%; in experiment [10], 4.51%; in [11], 3.29%; in [12], -2.19%. For the same compound, the inhibition is -2.78% in [13]; 3.84% in [14]; 22.8% in experiment [15]; 2.48% in experiment [16]; 4.83% in experiment [17]; -4.18% in experiment [18]. Moreover, the inhibition in [19] is -2.52%; in experiment [20], -2.79%.

As a reminder, the inhibition is the drop in the measured response relative to a control, in per cent.
